Assay results: PubChem BioAssay (NCI)
This is part of a sample that, as a whole, favours compounds with a hit. Of some 79,000 tested, about 15% had one in any assay. Values without a mark were called inactive. Activity calls are given as the source filed them. Rule as the data show it: active = growth inhibition above about 70%; inactive = the rest.

Key:
[1] = NCI Yeast Anticancer Drug Screen. Data for the rad50 strain (AID 155);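 also: 0% = growth of vehicle-only cultures of the same strain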; conditions: S. cerevisiae rad50 strain growth inhibition; at 50.0 µM; active compounds read high
Method in brief: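 Vehicle-treated cultures provide the reference for the growth inhibition reported for compound-exposed, repair-deficient yeast.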

[2] = NCI Yeast Anticancer Drug Screen. Data for the mec2-1 strain (AID 157); conditions: S. cerevisiae mec2-1 strain, at 50.0 µM, active compounds read high
Method in brief: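 Yeast mec2-1 mutant treated with compound. Readout: growth inhibition vs vehicle controls.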

[3] = NCI Yeast Anticancer Drug Screen. Data for the sgs1 mgt1 strain (AID 161);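 also: 0% = growth of cultures given vehicle only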; conditions: S. cerevisiae sgs1 mgt1 strain, at 50.0 µM, active compounds read high
Method in brief: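 Inhibition of yeast growth, normalised to vehicle-treated controls, is reported for a strain bearing genetic alterations in DNA damage repair.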

[4] = NCI Yeast Anticancer Drug Screen. Data for the cln2 rad14 strain (AID 165);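 also: 0% = growth equal to vehicle treated cultures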; conditions: S. cerevisiae cln2 rad14 strain, at 50.0 µM, active compounds read high
Method in brief: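 cln2 rad14 yeast strain; compound exposure; growth inhibition read vs vehicle controls.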

[5] = NCI Yeast Anticancer Drug Screen. Data for the bub3 strain (AID 167); conditions: S. cerevisiae bub3 mutant strain, at 50.0 µM, active compounds read high
Method in brief: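 Mutant yeast screening strain plus compound; vehicle-treated cultures serve as the 0% inhibition reference.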

[6] = NCI Yeast Anticancer Drug Screen. Data for the mlh1 rad18 strain (AID 175); conditions: S. cerevisiae mlh1 rad18 strain growth inhibition; at 50.0 µM; active compounds read high
Method in brief: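 Yeast w/ defined DNA-repair lesions; compound exposure; growth vs vehicle controls → % inhibition.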

Row | SMILES | growth inhibition [1] | growth inhibition [2] | growth inhibition [3] | growth inhibition [4] | growth inhibition [5] | growth inhibition [6]
1 | O=[N+]([O-])c1ccc(S(=O)(=O)N/N=C/C=C/c2ccccc2[N+](=O)[O-])cc1 | 5% | -5.65% | 7.35% | -7.55% | 16.4% | 39.1%
2 | O=[N+]([O-])c1ccc(P(=O)(Nc2ccc3ccccc3c2)Nc2ccc3ccccc3c2)cc1 | 34.5% | 15.2% | 15.5% | 0.2% | 13.1% | 46.5%
3 | NC(=O)n1ccc(CC(O)(C(F)(F)F)C(F)(F)F)n1 | -13.2% | 44% | -2.55% | 55.1% | 2.35% | 22.4%
4 | OCC(O)C(O)C(O)C(SCc1ccccc1)SCc1ccccc1 (stereo not given) | 3.9% | -7.85% | -20.4% | -4.8% | -6.2% | -12.6%
5 | Nc1c(Br)cc(Br)cc1-c1cc(Br)cc(Br)c1N | 3.65% | 17% | 10.4% | 5.3% | 13.4% | 24.4%
6 | C[n+]1ccccc1/C=C/c1ccc([N+](=O)[O-])cc1 | 9% | 5.8% | 13.2% | -10.3% | -1.8% | 6.3%
7 | CC(=O)C1C(=O)C(=O)N(c2ccc(F)cc2)C1=O (stereo not given) | -17.4% | -15.5% | -5.4% | -6.95% | -25.9% | -27.3%
8 | CN(C)c1nc(Cl)nc2nc(Cl)[nH]c12 | -10.9% | 3.15% | 13.2% | 0.8% | -3.2% | 11.9%
9 | S=c1nc[nH]c2c1cnn2-c1ccccc1 | 5.6% | 19.6% | 54.4% | -13.2% | -7.3% | 40.2%
10 | COCc1onc(-c2ccc(OC)cc2)c1-c1ccc(OC)cc1 | 8.25% | 20.4% | 3.6% | 30.9% | 49.4% | 31.4%
11 | CC(C)=NNC(=O)Nc1cccc(C)c1C | 9.35% | 15.2% | -7.2% | -47.3% | -9.85% | -6.7%
12 | Cc1ccc(C)[nH]1 | -2.85% | 7.35% | -8.45% | 53.2% | -4.4% | 18.1%
13 | NC(=Nc1ccc(Br)cc1)/N=C(/N)Nc1cccc(S(=O)(=O)Nc2ncc(Cl)cn2)c1 | 10.2% | -8.75% | 25.2% | 15.8% | 1.95% | 4.95%
14 | CC(C)(C)c1ccc(P(=O)(O)C(C)(C)C)cc1 | -9.5% | 5.9% | -15.5% | 35% | 4.15% | 6.95%
15 | O=[P+](O)c1cc2c3ccccc3ccc2c2ccccc12 | -34.9% | 11.8% | 32% | -12.3% | 33% | -0.55%
16 | O=c1oc2ccccc2c(N2CCCCC2)c1Cl | 1.6% | 40.6% | 12.3% | 22.1% | 17.6% | 15%
17 | COC(=O)[C@]1(C)CCC[C@]2(C)C3=C[C@@H](O)[C@@]4(C(C)C)O[C@H]4[C@]3(O)CC[C@@H]12 | -17.9% | -29.3% | -9.15% | -2.7% | -8.25% | -26.6%
18 | O=C(NCc1ccc2ccc3cccnc3c2n1)c1ccc[n+](Cc2ccccc2)c1 | -6.1% | -11.6% | 5.65% | 3.5% | 10.1% | 1.75%
19 | N#CCc1c(F)c(F)c(F)c(F)c1F | 6.8% | 5.75% | 14.4% | 3.2% | 10.5% | 2.6%
20 | CC(O)c1ccccc1Br (stereo not given) | -9.65% | -15.1% | -16.2% | -13.4% | -36.5% | -21%

Row | SMILES | growth inhibition [1] | growth inhibition [2] | growth inhibition [3] | growth inhibition [4] | growth inhibition [5] | growth inhibition [6]
21 | N#COc1ccc(-c2ccccc2)cc1 | -38.5% | -8.35% | -12.2% | -15.2% | -9.25% | 0.8%
22 | CCCCC(=O)N[C@H]1C[C@H]2CC[C@@]1(C)C2(C)C | -23.2% | 7.5% | -16.6% | -4.05% | 10.9% | -11.8%
23 | O=C(CC(=O)c1ccccc1)CC(=O)c1ccc(C(=O)CC(=O)CC(=O)c2ccccc2)cc1 | 29.4% | 1.3% | 30.9% | 0.85% | -1.8% | 22.4%
24 | N#CCCCCN1CCCC1 | 32.2% | -8.7% | 3.4% | 12.7% | 10.1% | 9.05%
25 | CCCCC(CC)/C(C)=N/NC(N)=O (stereo not given) | 4.7% | 9.55% | -5.3% | -9.1% | -1.15% | -11.5%
26 | CCN(CC)CCNc1nnc(NCCN(CC)CC)c2cc3ccccc3cc12 | 3.75% | 21% | -10.1% | -4.45% | -0.25% | 6.8%
27 | Cc1cc(NC(=S)Nc2ccccc2)c(NC(=S)Nc2ccccc2)cc1C | 2.1% | -25.2% | 1.55% | 6.7% | 3.2% | 3.2%
28 | c1ccc2c(c1)[nH]c1ccncc12 | -0.85% | 0.1% | -1.6% | -40% | -9.7% | 3.7%
29 | Nc1cccc2ncccc12 | 0.6% | -9.95% | -13.5% | -30% | -1.95% | -19.9%
30 | CC(C)CCOC(=O)CC(CC(=O)OCCC(C)C)C(=O)OCCC(C)C | 20.9% | -14.5% | 6.35% | 5.9% | -18.1% | 8.15%
31 | COc1ccc2c(C#N)cc3c4ccccc4ncc3c2c1 | 16.6% | 7% | -9.6% | 19.1% | -4.35% | -10.8%
32 | COC1=C(N)C(=O)c2ccc(-c3ccccn3)nc2C1=O | 89.7% (active) | 92.3% (active) | 86.8% (active) | 89.8% (active) | 81.8% (active) | 92.9% (active)
33 | C[n+]1c(/C=C\c2ccc(O)cc2)cc(C(N)=O)c2ccccc21 | 19.2% | 11.8% | 17.1% | 2.6% | 3.65% | 7.7%
34 | CCC(CC)c1ccc2ccccc2c1 | -22.2% | 1% | -11.6% | -19.6% | -6.55% | -11.4%
35 | CCCCN=C(OC1C=CCCC1)SC (stereo not given) | -12.8% | -25.6% | -14.6% | 9.95% | -4.7% | -7.7%
36 | CC1(C)C(=NN=C(N)N)C(C)(C)C1=NN=C(N)N | -3.35% | -6.95% | -15.8% | 29.3% | -18.5% | 14.7%
37 | CCOC1CSc2ccccc2C(c2ccccc2)=N1 (stereo not given) | 9.9% | -1.4% | 0.25% | 10.6% | 14.7% | 6.75%
38 | COc1cc(CN2CCN(CCO)CC2)c(O)c(CN2CCN(CCO)CC2)c1 | -2% | 1.55% | -23.4% | -6.9% | -5.45% | 6.9%
39 | CCN(CC)CCCC(C)NCCCN (stereo not given) | -7.15% | -9.05% | -5.4% | -5.4% | -23.3% | -10%
40 | COc1cc2ccncc2cc1O | -7.25% | -18.4% | -26.3% | -4.25% | 9.45% | -16.1%
